Results filed as inconclusive are left out. Where a call stands in place of a potency, no number is given. Active and inactive are the calls of the source. Calls follow the shape of the dose curve; as a rule, active = well fitted inhibition curve with a large enough effect; inconclusive = small, poorly fitted or top-dose-only effect; inactive = flat fitted curve, though single readings scatter.
Columns and labels:
Experiment in all cases: qHTS profiling for inhibitors of Plasmodium falciparum proliferation (AID 504749); also: nearly all actives have a fitted effect of over 60% in size
Details in all cases: P. falciparum in erythrocytes, SYBR Green DNA, 72 h; series mostly up to 28.7 µM
CP291 = test system: CP291
Summary of the method: (§1)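 Infected RBCs, 0.3% parasitemia/2.5% Hct final; cpd 72 h, 37 C, 5% CO2; lysis buffer with saponin/triton/SYBR Green I, o/n RT dark; FI 485/535; norm. to artemisinin (0.29 uM) and DMSO.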

CP297 = test system: CP297
Summary of the method: as §1

CP305 = test system: CP305
Summary of the method: as §1

CP315 = test system: CP315
Summary of the method: as §1

CP325 = test system: CP325
Summary of the method: as §1

CP329 = test system: CP329
Summary of the method: as §1

DFO2036 = test system: DFO2036
Summary of the method: as §1

DIV14 = test system: DIV14
Summary of the method: as §1

DIV17 = test system: DIV17
Summary of the method: as §1

DIV30 = test system: DIV30
Summary of the method: as §1

ECU = test system: ECU
Summary of the method: as §1

FAB9 = test system: FAB9
Summary of the method: as §1

GB4 = test system: GB4
Summary of the method: as §1

HB3 = test system: HB3
Summary of the method: as §1

ICS = test system: ICS
Summary of the method: as §1

JCK = test system: JCK
Summary of the method: as §1

N140 = test system: N140
Summary of the method: as §1

P93_24 = test system: P93_24
Summary of the method: as §1

Dd2 = test system: Dd2
Summary of the method: as §1

CP335 = test system: CP335
Summary of the method: as §1
Potency is read from the fitted curve at half-maximal effect.

Compound | Potency (CP291) | Potency (CP297) | Potency (CP305) | Potency (CP315) | Potency (CP325) | Potency (CP329) | Potency (DFO2036) | Potency (DIV14) | Potency (DIV17) | Potency (DIV30) | Potency (ECU) | Potency (FAB9) | Potency (GB4) | Potency (HB3) | Potency (ICS) | Potency (JCK) | Potency (N140) | Potency (P93_24) | Potency (Dd2) | Potency (CP335)
N[C@H](Cc1c[nH]c2ccccc12)C(=O)O | inactive | inactive | inactive | inactive | inactive | inactive | inactive | inactive | inactive | inactive | inactive | inactive | inactive | inactive | inactive | inactive | inactive | inactive | – | –
CCCCOc1ccc(OCCCN2CCOCC2)cc1 | inactive | inactive | inactive | inactive | inactive | inactive | inactive | inactive | inactive | inactive | inactive | inactive | inactive | inactive | inactive | inactive | inactive | inactive | inactive | –
Nc1ccc(C(=O)Nc2ccccc2N)cc1 | inactive | inactive | inactive | inactive | inactive | inactive | inactive | inactive | inactive | – | inactive | inactive | inactive | inactive | inactive | inactive | inactive | inactive | inactive | inactive
CN(C(=O)CN(CCO)CC(=O)N(C)C(C)(C)Cc1ccccc1)C(C)(C)Cc1ccccc1 | inactive | inactive | inactive | inactive | inactive | inactive | inactive | – | – | inactive | inactive | inactive | – | inactive | – | inactive | – | inactive | inactive | –
CCCCOc1cc(C(=O)NCCN(CC)CC)c2ccccc2n1 | inactive | inactive | inactive | inactive | inactive | inactive | inactive | – | inactive | inactive | inactive | inactive | – | inactive | – | inactive | inactive | inactive | inactive | inactive
COC1=CC(=O)C[C@@H](C)[C@]12Oc1c(Cl)c(OC)cc(OC)c1C2=O | inactive | inactive | inactive | inactive | inactive | inactive | inactive | – | inactive | inactive | inactive | inactive | inactive | inactive | inactive | inactive | inactive | inactive | inactive | inactive
CC[N+](CC)(CCNC(=O)C(=O)NCC[N+](CC)(CC)Cc1ccccc1Cl)Cc1ccccc1Cl | 6.75 µM (active) | 2.69 µM (active) | 3.01 µM (active) | 3.79 µM (active) | 3.38 µM (active) | 2.39 µM (active) | 1.78 µM (active) | 4.26 µM (active) | 4.78 µM (active) | 6.01 µM (active) | – | 1.12 µM (active) | 2.39 µM (active) | – | 1.58 µM (active) | 10 µM (active) | – | 0.794 µM (active) | 2.51 µM (active) | 2.69 µM (active)
Oc1ccc(Cl)c2cccnc12 | inactive | inactive | inactive | inactive | inactive | inactive | inactive | inactive | inactive | inactive | inactive | inactive | – | – | 11.2 µM (active) | inactive | inactive | inactive | – | –
C[C@H]1C[C@H]2[C@@H]3CCC4=CC(=O)C=C[C@]4(C)[C@@]3(Cl)[C@@H](O)C[C@]2(C)[C@@]1(O)C(=O)CO | inactive | inactive | inactive | inactive | inactive | inactive | inactive | inactive | inactive | – | inactive | inactive | inactive | inactive | – | inactive | inactive | inactive | inactive | inactive
CCC(C(=O)OCCN(CC)CC)c1ccccc1 (stereo not given) | inactive | inactive | inactive | inactive | inactive | inactive | inactive | inactive | inactive | inactive | inactive | inactive | – | inactive | inactive | inactive | inactive | inactive | – | inactive
CC(O)C(=O)O (stereo not given) | inactive | inactive | inactive | inactive | inactive | inactive | inactive | inactive | inactive | inactive | inactive | inactive | inactive | inactive | inactive | inactive | inactive | inactive | inactive | –
CN=C(NC#N)Nc1ccc(C2=NNC(=O)CC2C)cc1 (stereo not given) | inactive | inactive | inactive | inactive | inactive | inactive | – | inactive | inactive | inactive | – | – | inactive | – | – | – | – | – | – | inactive
COc1ccc(C2C(=O)c3ccccc3C2=O)cc1 | inactive | inactive | inactive | inactive | inactive | inactive | inactive | – | inactive | inactive | inactive | inactive | inactive | inactive | inactive | inactive | inactive | inactive | inactive | inactive
Cc1ccc(C(=O)C(C)CN2CCCCC2)cc1 (stereo not given) | inactive | inactive | inactive | inactive | inactive | inactive | inactive | inactive | – | – | – | inactive | 13.5 µM (active) | – | 3.98 µM (active) | inactive | – | – | inactive | –
CCCCCCCCCCCCCCCCCC(=O)OCC(O)CO (stereo not given) | inactive | inactive | inactive | inactive | inactive | inactive | inactive | inactive | inactive | – | inactive | inactive | inactive | inactive | inactive | – | inactive | – | inactive | –
c1ccc(OCc2ccc(CCCN3CCOCC3)cc2)cc1 | inactive | inactive | inactive | inactive | inactive | inactive | inactive | 8.49 µM (active) | 6.75 µM (active) | – | – | inactive | – | inactive | – | inactive | inactive | inactive | – | inactive
O=C(CCN1CCC(c2ccccc2)C1)c1ccc2c(c1)OCCO2 (stereo not given) | inactive | inactive | inactive | inactive | inactive | inactive | inactive | – | – | inactive | inactive | inactive | – | inactive | inactive | inactive | inactive | – | inactive | inactive
Cc1cc(O)c(C(C)C)cc1Cl | inactive | inactive | inactive | inactive | inactive | inactive | inactive | inactive | – | inactive | inactive | inactive | – | – | 10 µM (active) | inactive | inactive | inactive | inactive | inactive
COc1cc2c(cc1OC)C(=O)C(CC1CCN(Cc3ccccc3)CC1)C2 (stereo not given) | inactive | inactive | inactive | inactive | inactive | inactive | inactive | 10.7 µM (active) | – | inactive | inactive | inactive | – | inactive | – | inactive | inactive | inactive | 8.91 µM (active) | inactive
COc1cc(NS(C)(=O)=O)ccc1Nc1c2ccccc2nc2ccccc12 | 1.69 µM (active) | 4.78 µM (active) | 3.38 µM (active) | 6.75 µM (active) | 4.26 µM (active) | 4.78 µM (active) | 2.82 µM (active) | 1.9 µM (active) | 1.51 µM (active) | 4.26 µM (active) | 3.16 µM (active) | 3.98 µM (active) | – | 5.01 µM (active) | 1.58 µM (active) | 3.55 µM (active) | 2 µM (active) | 3.16 µM (active) | – | 4.26 µM (active)
O=C1OC(c2ccc(O)cc2)(c2ccc(O)cc2)c2ccccc21 | inactive | inactive | inactive | inactive | inactive | inactive | inactive | inactive | inactive | – | – | inactive | inactive | inactive | inactive | inactive | – | – | inactive | inactive
O=C(O)CCCCC(=O)O | inactive | inactive | inactive | inactive | inactive | inactive | inactive | inactive | inactive | inactive | inactive | inactive | inactive | inactive | inactive | inactive | inactive | inactive | inactive | –
CC(=O)OCC(=O)[C@@]1(OC(C)=O)[C@@H](C)C[C@H]2[C@@H]3C[C@H](F)C4=CC(=O)C=C[C@]4(C)[C@@]3(F)[C@@H](O)C[C@@]21C | inactive | inactive | inactive | inactive | inactive | inactive | inactive | – | – | inactive | inactive | inactive | – | inactive | 11.2 µM (active) | inactive | – | – | inactive | inactive
CC/C(=C(/CC)c1ccc(O)cc1)c1ccc(O)cc1 | inactive | inactive | inactive | inactive | inactive | inactive | inactive | – | inactive | inactive | inactive | inactive | – | inactive | – | inactive | inactive | inactive | inactive | –
CCCCC1=NC2(CCCC2)C(=O)N1Cc1ccc(-c2ccccc2-c2nn[nH]n2)cc1 | inactive | inactive | inactive | inactive | inactive | inactive | inactive | – | inactive | inactive | inactive | inactive | – | inactive | – | inactive | inactive | inactive | inactive | inactive
CN1CCC[C@@H]1c1cccnc1 | inactive | inactive | inactive | inactive | inactive | inactive | inactive | – | inactive | inactive | inactive | inactive | inactive | inactive | inactive | inactive | inactive | inactive | inactive | inactive
CN(C)/N=N/c1nc[nH]c1C(N)=O | inactive | inactive | inactive | inactive | inactive | inactive | inactive | inactive | inactive | inactive | inactive | inactive | inactive | inactive | inactive | inactive | inactive | inactive | inactive | –
Oc1ccc(O)cc1 | inactive | – | – | – | – | – | – | – | inactive | – | – | inactive | – | – | 11.2 µM (active) | inactive | – | – | – | 2.39 µM (active)
CCOc1ccc2nc3cc(N)ccc3c(N)c2c1 | 12 µM (active) | 15.1 µM (active) | 9.53 µM (active) | 4.26 µM (active) | – | 15.1 µM (active) | 5.62 µM (active) | 7.57 µM (active) | 15.1 µM (active) | – | 8.91 µM (active) | 7.94 µM (active) | – | 8.91 µM (active) | 4.47 µM (active) | 10 µM (active) | 10 µM (active) | 3.55 µM (active) | 2.51 µM (active) | 6.01 µM (active)
